Experimental findings from PubChem BioAssay (NCI) are described below.

The structures appear in SMILES notation. This is part of a sample that, as a whole, favours compounds with a hit. Of some 83,000 tested, about 20% had one in any assay.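 Plates (96-well) were seeded with cells, treated with compound at one concentration, and incubated for 48 hours before percent growth was determined.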 A number with no mark means an inactive call. Calls of active or inactive are those of the source. How the source made its calls: active means growth percent below 10; inactive means the rest.

Common to all, as to assay: NCI-60 one-dose screen, 48 h (100 = growth as untreated, 0 = no growth, -100 = all killed)
One test concerns NCI-H23 lung. Particulars: 10 µM unless noted.
In the next test the test system is NCI-H226 lung. Particulars: 10 µM unless noted.
Another test relates to NCI-H322M lung. The settings on record: 10 µM unless noted.
A further test has as its system NCI-H460 lung. The settings on record: 10 µM unless noted.
Another test concerns HOP-92 NSCLC. The settings on record: 10 µM unless noted.
A further test concerns NCI-H522 lung. The settings on record: 10 µM.
The next test has as its system 786-0 renal. Particulars: 10 µM unless noted.
A further test has as its system COLO 205 colon. The settings on record: 10 µM unless noted.
The test system of the next test is K-562 leukemia. The settings on record: 10 µM unless noted.
The subject of the next test is MDA-MB-231 breast. Particulars: 10 µM unless noted.
The subject of a further test is SF-268 CNS. The settings on record: 10 µM unless noted.
The next test relates to SF-295 CNS. The settings on record: 10 µM unless noted.
A further test has as its system SF-539 CNS. Particulars: 10 µM unless noted.
A further test relates to UACC-257 melanoma. The settings on record: 10 µM unless noted.
The next test deals with M14 melanoma. Particulars: 10 µM unless noted.
The subject of another test is A549/ATCC NSCLC. The settings on record: 10 µM unless noted.
Another test deals with DU-145 prostate. The settings on record: 10 µM unless noted.
For the next test, the system named is MALME-3M melanoma. Particulars: 10 µM unless noted.
A further test relates to RXF 393 renal. The settings on record: 10 µM unless noted.

For `c1ccc(N2c3nc4ccccc4cc3Sc3cc4ccccc4nc32)nc1`, the growth in the test with NCI-H23 lung was 93.7%; in the test with NCI-H226 lung it was 84.9%; in the test on NCI-H322M lung, 83.6%; in the test on NCI-H460 lung, 111%; in the test on HOP-92 NSCLC, 39%; with NCI-H522 lung, 98.1%. In addition, the growth was 92.9% in the test with 786-0 renal; 141% with COLO 205 colon; 85.7% in the test on K-562 leukemia; 68.4% with MDA-MB-231 breast; 80.8% with SF-268 CNS; 96.1% with SF-295 CNS. The figures for the growth in the test on SF-539 CNS, in the test on UACC-257 melanoma and with M14 melanoma were 111%, 87.8% and 109%, respectively.
`N#Cc1c(NC(=O)c2ccco2)[n+]([O-])c2ccccc2[n+]1[O-]`: the growth was 110% in the test with NCI-H23 lung; 86.1% with NCI-H226 lung; 103% with NCI-H322M lung; 107% in the test with NCI-H460 lung; 164% with HOP-92 NSCLC; 99.7% in the test on A549/ATCC NSCLC. For the same compound, the growth with 786-0 renal is 99.2%; with COLO 205 colon it was 105%; with DU-145 prostate, 95.5%; in the test on K-562 leukemia, 84.9%; in the test on MALME-3M melanoma it was 112%; in the test with MDA-MB-231 breast it was 96.1%. The growth in the test on RXF 393 renal was 95.5%; in the test with SF-268 CNS, 110%; in the test on SF-295 CNS, 107%; with SF-539 CNS it was 84.4%; in the test on UACC-257 melanoma, 102%; with M14 melanoma, 104%.
With `COc1ccc2c(c1)CC[C@@H]1[C@@H]2CC[C@]2(C)[C@@H](O)C(=O)C[C@@H]12`, the growth in the test with NCI-H23 lung is 102%; with NCI-H226 lung, 114%; in the test with NCI-H322M lung, 91.3%; in the test on NCI-H460 lung it was 102%; in the test with HOP-92 NSCLC, 116%; in the test on A549/ATCC NSCLC it was 99.6%. Also, the growth with 786-0 renal was 106%; with COLO 205 colon it was 102%; in the test with DU-145 prostate it was 104%; with K-562 leukemia it was 94.2%; in the test with MALME-3M melanoma it was 148%; in the test on MDA-MB-231 breast it was 109%. Further, the growth is 134% in the test with RXF 393 renal; 97.1% with SF-268 CNS; 109% in the test on SF-295 CNS; 100% in the test on SF-539 CNS; 106% in the test on UACC-257 melanoma; 110% in the test on M14 melanoma.
`CCN(CC)CCSc1ncnc2c1cnn2-c1ccc(S(N)(=O)=O)cc1`: the growth in the test with NCI-H23 lung was 94.9%; with NCI-H226 lung, 92.9%; in the test on NCI-H322M lung, 102%; in the test on NCI-H460 lung, 85.9%; in the test with HOP-92 NSCLC it was 50.9%; in the test on A549/ATCC NSCLC, 84.7%. The growth with 786-0 renal was 95.3%; with COLO 205 colon, 113%; with DU-145 prostate, 97%; in the test with K-562 leukemia, 63.2%; in the test with MALME-3M melanoma, 69.1%; with MDA-MB-231 breast, 93.3%. Moreover, the growth in the test on RXF 393 renal was 34.2%; in the test on SF-268 CNS it was 105%; with SF-295 CNS, 54.5%; with SF-539 CNS, 94.4%; with UACC-257 melanoma, 65.5%; in the test with M14 melanoma, 98.6%.
As to `N#CSCC1CC(O)(c2ccccc2)C(c2ccccc2)C(c2ccc(Cl)cc2)O1` (stereo not given), the growth in the test on NCI-H23 lung is -78.6% (active); with NCI-H226 lung, 19.7%; in the test with NCI-H322M lung, 52.3%; with NCI-H460 lung it was -68.7% (active); in the test on HOP-92 NSCLC, -29.6% (active); in the test on A549/ATCC NSCLC, -53.7% (active). Besides, the growth in the test with 786-0 renal was -74.3% (active); in the test with COLO 205 colon, -98.3% (active); with DU-145 prostate it was -68.2% (active); in the test with K-562 leukemia it was -6.84% (active); with MALME-3M melanoma, -80.8% (active); in the test with MDA-MB-231 breast, -52.2% (active). In addition, the growth was -91.5% (active) with RXF 393 renal; -34.1% (active) in the test on SF-268 CNS; -77.9% (active) with SF-295 CNS; -96.4% (active) in the test on SF-539 CNS; -70.2% (active) in the test on UACC-257 melanoma; -77.8% (active) in the test with M14 melanoma.
Take `COC(=O)N/N=C/c1coc2ccc(Cl)cc2c1=O`: the growth in the test with NCI-H23 lung was 99.4%; with NCI-H226 lung, 84.7%; in the test on NCI-H322M lung, 99.2%; with HOP-92 NSCLC it was 1.24% (active); with A549/ATCC NSCLC, 103%; in the test with 786-0 renal, 104%. In addition, the growth with COLO 205 colon is 91.4%; with DU-145 prostate it was 106%; in the test on K-562 leukemia, 86.9%; in the test with MALME-3M melanoma, 75.7%; with MDA-MB-231 breast, 71.3%; in the test with RXF 393 renal it was 66.6%. The growth was 85.5% with SF-268 CNS, 93.6% with SF-295 CNS, 99.8% in the test on SF-539 CNS and 111% in the test with UACC-257 melanoma.
Regarding `[N-]=[N+]=NCc1ncc(-c2ccc(C(F)(F)F)cc2)c(NC2CCCCCC2)n1`, the growth in the test on NCI-H23 lung was 66.1% [50 µM]; in the test on NCI-H226 lung, 80.9% [50 µM]; in the test with NCI-H322M lung, 89.5% [50 µM]; with NCI-H460 lung, 58.4% [50 µM]; in the test with HOP-92 NSCLC it was 64.5% [50 µM]; with A549/ATCC NSCLC, 59.4% [50 µM]. Besides, the growth with 786-0 renal is 68.7% [50 µM]; with COLO 205 colon, 87.2% [50 µM]; with DU-145 prostate, 73.4% [50 µM]; with K-562 leukemia, 34.5% [50 µM]; in the test with MALME-3M melanoma it was 85% [50 µM]; in the test on MDA-MB-231 breast it was 73% [50 µM]. The growth was 87.7% [50 µM] in the test on RXF 393 renal; 75.5% [50 µM] in the test with SF-268 CNS; 49.9% [50 µM] in the test with SF-295 CNS; 82.2% [50 µM] with SF-539 CNS; 89.3% [50 µM] with UACC-257 melanoma; 74.6% [50 µM] in the test on M14 melanoma.
In the case of `Nc1ncnc2c1CN(Cc1ccccc1)CC2`, the growth was 98.3% in the test with NCI-H23 lung; 113% in the test with NCI-H226 lung; 117% in the test on NCI-H322M lung; 107% with NCI-H460 lung; 87.5% in the test on HOP-92 NSCLC; 90.3% in the test with A549/ATCC NSCLC. Besides, the growth was 101% in the test with 786-0 renal; 115% with COLO 205 colon; 132% in the test with DU-145 prostate; 98.1% in the test with K-562 leukemia; 104% in the test on MDA-MB-231 breast; 122% in the test with RXF 393 renal. Besides, the growth was 105% in the test with SF-268 CNS; 105% in the test on SF-295 CNS; 99.2% with SF-539 CNS; 111% in the test with UACC-257 melanoma; 111% in the test on M14 melanoma.
On to `CC(=O)OC1Oc2cc(C)c(C)cc2-c2oc(=O)c(-c3ccccc3)cc21` (stereo not given), for which the growth in the test on NCI-H23 lung is 46.3%; with NCI-H226 lung, -6.38% (active); in the test with NCI-H322M lung it was 33.5%; in the test with NCI-H460 lung, 4.89% (active); with HOP-92 NSCLC, -41.5% (active); with A549/ATCC NSCLC, 24.8%. Moreover, the growth in the test on 786-0 renal is 33.5%; in the test on COLO 205 colon, 0.826% (active); with DU-145 prostate, 15%; with K-562 leukemia, -0.66% (active); in the test with MALME-3M melanoma it was -4.37% (active); with MDA-MB-231 breast it was 43.7%. The growth is -35.3% (active) with RXF 393 renal; 36.8% with SF-268 CNS; -39.9% (active) in the test on SF-295 CNS; -37.1% (active) with SF-539 CNS; 74.5% with UACC-257 melanoma.
